Screening data as filed in PubChem.
Bim-Mcl-1 = human Bim-Mcl-1 interaction inhibition. Bead-based flow cytometry, Bim peptide-Mcl-1 binding. 190,000 compounds, 0.1% hits. inhibition, % at 10 µM. Q07820; in the data active = inhibition above about 40%;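 also: 0% = no compound tracer wells and 100% = peptide blocker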
Target sequence (Q07820 whole entry, looked up): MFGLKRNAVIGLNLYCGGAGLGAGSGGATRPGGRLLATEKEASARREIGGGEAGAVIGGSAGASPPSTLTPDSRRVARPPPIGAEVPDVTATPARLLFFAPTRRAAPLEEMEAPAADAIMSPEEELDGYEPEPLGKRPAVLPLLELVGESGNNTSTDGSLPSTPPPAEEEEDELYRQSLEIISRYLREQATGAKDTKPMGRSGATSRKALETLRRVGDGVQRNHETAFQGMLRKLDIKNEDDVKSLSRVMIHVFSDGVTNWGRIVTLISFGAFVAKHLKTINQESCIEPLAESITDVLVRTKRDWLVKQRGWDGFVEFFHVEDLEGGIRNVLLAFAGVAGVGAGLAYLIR
Mcl1-Noxa inh = Mcl-1/Noxa interaction inhibition | inhibition, % at 21.7 µM | 220,000 compounds, 1.5% hits | Q07820 | TR-FRET Mcl-1/Noxa peptide binding, 2 h;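 active = compounds that cut the protein-peptide binding signal by more than 50% relative to plate controls in a single-dose test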;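 also: His-tagged Mcl-1 with rhodamine Noxa BH3 peptide and terbium anti-His antibody; 0% = Mcl-1 plus Noxa peptide wells and 100% = peptide-only wells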
m-calpain inh = calpain II (pig) inhibition; purified calpain II, fluorogenic peptide substrate, 30 min; inhibition, % at 16 µM; 220,000 compounds, 0.37% hits; AID 1236;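 active = inhibition above about 50%, limit read from the data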
TNF necrop inh = TNF-alpha cell death inhibition in Jurkat FADD-/- cells. Jurkat FADD-/- TNF necroptosis rescue, ATP luminescence, 24 h; 0 = TNF only, 100 = no-TNF cells. 220,000 compounds, 0.068% hits. activation (protection from cell death), % at 10 µM. AID 463075;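 active = activation, meaning protection from cell death, of at least 50% relative to plate controls; inactive = activation below 50%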;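 also: necroptosis triggered by 40 ng/mL TNF-alpha added together with compound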
Mcl1-Bid inh = disrupts binding of human Mcl-1 to Bid peptide. Q07820. TR-FRET Mcl-1/Bid-Dy647 peptide binding, 1536-well. inhibition, % at 21.7 µM. 220,000 compounds, 0.97% hits;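 active = compounds that cut the binding signal by more than half at the single screening dose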;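 also: His-tagged Mcl-1 with europium anti-His antibody binding Bid BH3 peptide; 0% = Mcl-1 plus peptide wells and 100% = peptide-only wells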
L929 necroptosis = blocks zVAD induced death of L929 cells; 220,000 compounds, 0.38% hits; viability rescue, % at 10 µM; L929 zVAD necroptosis rescue, ATP luminescence, 24 h; with zVAD 60 µM;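 active = activation, scaled between plate controls, above about 75%, limit read from the data; inactive = activation under that limit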;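 also: 0% = zVAD with DMSO and 100% = DMSO alone without zVAD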
* hit, by the source's call; i = inactive; · = no result given. Sampled rows, rich in hits. Any-hit rate of the full collection: about 2.8%.

SMILES	Bim-Mcl-1	Mcl1-Noxa inh	m-calpain inh	TNF necrop inh	Mcl1-Bid inh	L929 necroptosis
O=C(COc1ccc([N+](=O)[O-])cc1)Nc1nnc(-c2cccnc2)s1	·	69*	-20	0	-11	0
CCCn1nc(C(=O)Nc2ccc(S(=O)(=O)Nc3nccs3)cc2)c2ccccc2c1=O	-1	51*	-32	-1	-35	1
CCc1ccc(OCc2n[nH]c(=S)n2Cc2ccccc2)cc1	-7	-1	54*	1	-24	1
O=c1c(-c2c(O)cc(O)c3c(=O)cc(-c4ccc(O)cc4)oc23)c(-c2ccc(O)cc2)oc2cc(O)cc(O)c12	·	103*	35	0	-60	1
C/C=C/C=C/C(=O)N1CC2(CC(c3cccc(NC(=O)/C=C/C)c3)=NO2)C[C@@H]1C(N)=O (some centres undefined)	·	4	-7	2	-29	0
CCO[C@@H]1OC(C(=O)N2CCCCCCC2)=C[C@H](C2CCCCC2)[C@H]1CCCO	0	-10	25	1	9	0
COc1ccc(-c2csc(NC(=O)c3ccccc3NS(=O)(=O)c3ccc(F)c(F)c3)n2)cc1	1	34	61*	-11	4	2
CCOc1ccc(C2CC(=O)N(Nc3ccc([N+](=O)[O-])cc3[N+](=O)[O-])C2=O)cc1 (centres undefined)	·	54*	19	1	0	0
NC(=O)CC(NC(=O)Cc1ccc(Br)cc1)c1ccc(NCc2ccc(F)cc2)c([N+](=O)[O-])c1 (centres undefined)	·	-2	6	0	15	0
CCCCNC(=S)NCc1ccc2[nH]c3c(c2c1)CCCC3	-1	10	63*	-1	-40	1
Cc1ccccc1S(=O)(=O)NCc1ccc(N2CCN(C)CC2)cc1	·	39	-1	-3	-30	-1
Cn1c(=O)c2c(nc(N/N=C/c3ccc(OC(=O)c4ccco4)cc3)n2Cc2ccc(F)cc2)n(C)c1=O	-10	48	-76	-1	59*	5
C=CCn1c(CCCOc2ccc(Cl)cc2Cl)nnc1SCC(=O)Nc1nccs1	0	-3	-10	2	6	0
CN(C)c1ccc(C=NCC2COc3ccccc3O2)cc1 (centres undefined)	-2	-3	19	-3	-37	1
NC(=O)CC(NC(=O)Cc1ccc(Br)cc1)c1ccc(NC2CCC2)c([N+](=O)[O-])c1 (centres undefined)	·	51*	-61	3	-50	1
Cc1cccc(CN(C)CCc2ccccn2)c1	-1	27	-6	-2	31	0
c1ccc(-n2ncc3c(NCc4cccs4)ncnc32)cc1	0	-1	64*	3	2	2
CN1CCN(c2ccc(Cl)cc2NC(=O)CCN2C(=O)c3ccccc3C2=O)CC1	0	31	-33	3	2	2
COc1ccc(C(CC(=O)c2ccccc2)CC(=O)c2ccccc2)cc1	·	15	13	-2	5	0
CCN(CC)C(=O)CSc1nnc(-c2cccnc2)n1CCc1ccccc1	3	61*	-5	-3	-3	-1
CCC(=O)Nc1nc2ccc(S(C)(=O)=O)cc2s1	-2	1	33	-6	9	63
CCCCn1c(NC(=O)c2ccccc2Cl)c(C#N)c2nc3ccccc3nc21	0	-2	-303	-4	19	0
Cc1ccc(S(=O)(=O)Nc2ccc(N=Nc3ccc(O)cc3)cc2)cc1	5	53*	21	5	-12	3
CC1=CC(c2ccc(Cl)cc2)n2nc(NC(=O)CCC(=O)O)nc2N1 (centres undefined)	·	8	-343	1	-99	0
CN(C)c1ccc(C(CNC(=O)c2ccccc2)c2c[nH]c3ccccc23)cc1 (centres undefined)	-2	68*	-17	1	-1	0
SMILES	Bim-Mcl-1	Mcl1-Noxa inh	m-calpain inh	TNF necrop inh	Mcl1-Bid inh	L929 necroptosis
Cc1ccc(-n2cccc2/C=C2\C(=N)N3N=C(c4ccco4)SC3=NC2=O)cc1	-3	94*	-35	1	79*	0
CN1C(=O)C(N=Nc2ccccc2C(=O)O)N(C)C1=S (centres undefined)	-1	39	15	-1	53*	6
Cc1ccc(C)c(S(=O)(=O)Nc2ccc(O)c(Sc3ncn[nH]3)c2)c1	·	8	-2	0	-45	0
Cc1ccc(CNC(=O)c2ccc(COc3ccccc3)cc2)cc1	-6	12	-14	1	-34	2
O=C(CCN1C(=O)S/C(=C\c2ccccc2)C1=O)Nc1ccc(S(=O)(=O)Nc2nccs2)cc1	-1	82*	-74	-1	-84	0
CCCN(CC1CC1)C(=O)CSc1ncnc2sccc12	-1	16	8	3	-23	0
COc1cc(/C=C2/C(=O)c3cccc([N+](=O)[O-])c3C2=O)c(Br)cc1O	6	88*	-36	-8	-28	1
Oc1ccccc1N=Nc1ccccc1O	-6	12	68*	-17	-33	47
CC1=NOC(=O)/C1=C/c1ccc(-c2ccc(Cl)cc2)o1	0	67*	-13	-10	67*	1
CCN1C(=O)N(C)C(N(O)C(=O)NC)C1(C)C (centres undefined)	3	10	23	-1	2	0
COC(=O)CNC(=O)CSc1nc(N)cc(=O)[nH]1	-1	5	-24	0	-12	1
O=C(CN1CCSC1=NCc1ccccc1)c1ccc(Cl)cc1	-3	14	15	3	10	0
COc1cc(C(=O)OC2CC3CCC2(C)C3(C)C)ccc1OC(C)=O (centres undefined)	-5	-12	48	0	1	1
COc1ccc(CCNC(=O)CCC(=O)Nc2nnc(C(C)C)s2)cc1OC	-2	4	-2	1	-16	0
COc1ccc(C(=O)CSc2nnc(CN3CCCC3)n2-c2ccc(F)cc2)c(OC)c1	-9	53*	-3	2	-4	0
COc1ccc(-c2ccc(/C=N/NC(=O)c3cccnc3)o2)c([N+](=O)[O-])c1	1	74*	21	1	38	1
N#Cc1ccc(-c2ccccc2)nc1SCC(=O)c1cc2ccccc2oc1=O	-3	21	-217	-8	64*	1
O=C(Oc1ccc(OC(=O)C2CCC2)cc1)C1CCC1	-2	1	8	-11	-54	-1
CCOC(=O)C1CCCN(c2ccc(NC(=O)c3snc4c(=O)[nH]c(C)nc34)cc2)C1 (centres undefined)	0	84*	-17	-5	2	0
CC(=O)Nc1ccc(N2CCN(c3ccc(C(F)(F)F)cn3)CC2)nc1	·	-2	8	-2	-16	0
